Rows were chosen to be rich in hits. Some 22% of all compounds tested hit in one or more screens of this group.
CYP2C19 inhib: blocks human cytochrome P450 2C19; CYP2C19 Supersomes, luciferin-H EGE luminescence, 30 min; inhibition, % at 5 µM; 96,000 tested, 21% active; AID 778;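 active = CYP2C19 inhibition above a set limit at 5 µM in the primary screen, cut at about 50% in these data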;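 note: plate controls were negative control wells for no effect and 2.5 mM tranylcypromine positive control for full effect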
Target sequence (P33261 whole entry, looked up): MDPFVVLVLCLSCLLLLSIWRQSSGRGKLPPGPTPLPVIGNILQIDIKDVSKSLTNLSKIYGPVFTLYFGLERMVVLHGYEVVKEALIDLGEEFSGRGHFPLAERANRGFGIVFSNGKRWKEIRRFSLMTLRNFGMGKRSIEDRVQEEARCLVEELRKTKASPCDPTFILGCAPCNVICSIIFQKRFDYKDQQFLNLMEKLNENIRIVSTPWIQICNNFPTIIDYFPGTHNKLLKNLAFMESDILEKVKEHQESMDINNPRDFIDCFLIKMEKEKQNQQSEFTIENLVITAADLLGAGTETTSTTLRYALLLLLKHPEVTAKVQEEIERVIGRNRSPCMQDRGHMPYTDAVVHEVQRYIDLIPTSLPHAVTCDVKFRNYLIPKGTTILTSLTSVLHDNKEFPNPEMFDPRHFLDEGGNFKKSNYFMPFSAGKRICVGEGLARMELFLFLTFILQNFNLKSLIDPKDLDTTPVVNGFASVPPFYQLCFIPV
E-sel TNF inh: TNF alpha driven E-selectin expression inhibition. HUVEC TNFa-induced E-selectin immunofluorescence, high content. 120,000 tested, 0.71% active. inhibition, % at 2 µM;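 active = inhibition above the batch mean plus 3 SD, and confirmed as a hit on visual image review, cut at about 43% in these data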;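 note: 0% = TNF-stimulated DMSO wells and 100% = unstimulated control wells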
F-actin modifier: alters cytoskeleton assembly in HUVEC cells; AID 836; 91,000 tested, 0.18% active; HUVEC TNFa F-actin phalloidin imaging, high content; inhibition, % at 2 µM;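 active = inhibition above the batch mean plus 3 SD and confirmed as a hit by visual image inspection, cut at about 30% in these data, passing the limit was not always enough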
CYP2C19 activ: cytochrome P450 2C19 (human) activation; recombinant CYP2C19, luciferin-H EGE luminescence; stronger effect = higher value; 0 = fully inhibited enzyme, 1 = untreated enzyme; AID 1025; activation factor at 5 µM; 96,000 tested, under 10 active; P33261;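 active = activation factor of at least 2 at 5 µM in the primary screen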;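 note: 0 = wells with 2.5 mM tranylcypromine and 1 = vehicle-only wells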
CYP2C9 inhib: inhibitors of human CYP2C9. 96,000 tested, 20% active. AID 777. CYP2C9 Supersomes, luciferin-H conversion, luminescence. P11712. inhibition, % at 5 µM;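 active = blocking of liver enzyme CYP2C9 beyond about 50% at 5 µM, limit read from the data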
CYP2C9 activ: CYP2C9 (human) activation; P11712; 96,000 tested, 1.4% active; activation factor at 5 µM; recombinant CYP2C9, luciferin-H conversion, luminescence; stronger effect = higher value; factor 1 = untreated enzyme, 0 = blocked;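 active = activation factor of 2 or more for CYP2C9 at a 5 µM dose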;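 note: 0 = sulfaphenazole-blocked wells and 1 = vehicle-only wells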
* marks the source's active call; other numbers are inactive results.

Results for COc1cc(C#N)ccc1OCC(=O)NCc1cccs1 ?
E-sel TNF inh: -21

How did COC(=O)c1ccc2c(c1)C(C)(C)C(/C=C/c1ccccc1O)=[N+]2C do in these assays?
CYP2C19 inhib: 42; F-actin modifier: -26; CYP2C19 activ: 0.6; CYP2C9 inhib: 59*; CYP2C9 activ: 0.4

How did CCC/C(=N\NC(=O)c1csc(C)c1C)c1cccs1 do in these assays?
CYP2C19 inhib: 67*; E-sel TNF inh: -6; F-actin modifier: 17; CYP2C19 activ: 0.3; CYP2C9 inhib: -19; CYP2C9 activ: 1.2

How did CCCn1nnc(NC(=O)c2ccc(Cl)cc2Cl)n1 do in these assays?
CYP2C19 inhib: 89*; E-sel TNF inh: -2; F-actin modifier: 21; CYP2C19 activ: 0.1; CYP2C9 inhib: -24; CYP2C9 activ: 1.2

Results for Cc1ccc(-n2nnnc2SCC(=O)N2CCN(C(=O)c3ccco3)CC2)c(C)c1 ?
CYP2C19 inhib: 2; E-sel TNF inh: 2; F-actin modifier: -23; CYP2C19 activ: 1; CYP2C9 inhib: 2; CYP2C9 activ: 1

What do the screens show for `O=C(c1coc2ccccc2c1=O)N1CCN(c2cccc(C(F)(F)F)c2)CC1`?
CYP2C19 inhib: 24; E-sel TNF inh: -27; CYP2C19 activ: 0.8; CYP2C9 inhib: 53*; CYP2C9 activ: 0.5

Results for Cc1ccc(C)c(-n2c(-c3csc(C)c3)n[nH]c2=S)c1 ?
CYP2C19 inhib: 44; E-sel TNF inh: -35; F-actin modifier: -5; CYP2C19 activ: 0.6; CYP2C9 inhib: 23; CYP2C9 activ: 0.8

Results for Cc1ccccc1N=C1NC(=O)CC(c2ccccc2)S1 (configuration not stated) ?
CYP2C19 inhib: 63*; E-sel TNF inh: 9; F-actin modifier: -10; CYP2C19 activ: 0.4; CYP2C9 inhib: 32; CYP2C9 activ: 0.7

What do the screens show for `CCC(C)NC(=O)C1CCCN(S(=O)(=O)c2ccc(-n3cnnn3)cc2)C1` (configuration not stated)?
CYP2C19 inhib: 9; E-sel TNF inh: 24; F-actin modifier: -7; CYP2C19 activ: 0.9; CYP2C9 inhib: 14; CYP2C9 activ: 0.9

How did COc1cc2c(cc1OC)-c1cc(Nc3ccc4c(c3)OCCO4)nc(=O)n1CC2 do in these assays?
CYP2C19 inhib: 36; E-sel TNF inh: -4; F-actin modifier: 19; CYP2C19 activ: 0.6; CYP2C9 inhib: 67*; CYP2C9 activ: 0.3

How did CCn1c(=O)n(CC(=O)NCc2ccccc2OC)c(=O)c2ccccc21 do in these assays?
CYP2C19 inhib: 54*; E-sel TNF inh: -22; F-actin modifier: 5; CYP2C19 activ: 0.5; CYP2C9 inhib: -44; CYP2C9 activ: 1.4

How did CCC1CCCCN1C(=O)CCCOc1ccccc1 (configuration not stated) do in these assays?
CYP2C19 inhib: 50*; E-sel TNF inh: 8; F-actin modifier: -17; CYP2C19 activ: 0.5; CYP2C9 inhib: 9; CYP2C9 activ: 0.9

How did Nc1ccc(S(=O)(=O)c2ccc(Cl)cc2)cc1 do in these assays?
CYP2C19 inhib: 86*; E-sel TNF inh: 14; F-actin modifier: -11; CYP2C19 activ: 0.1; CYP2C9 inhib: -274; CYP2C9 activ: 3.7*

How did Cn1c(=O)c2c(nc(CN3CCN(c4ccccc4)CC3)n2Cc2c(F)cccc2Cl)n(C)c1=O do in these assays?
CYP2C19 inhib: 27; E-sel TNF inh: 0; F-actin modifier: -3; CYP2C19 activ: 0.7; CYP2C9 inhib: 29; CYP2C9 activ: 0.7

Results for CCOC(=O)N1CCN(Cc2nc3c(c(=O)n(C)c(=O)n3C)n2Cc2ccc(F)cc2)CC1 ?
CYP2C19 inhib: -7; F-actin modifier: 11; CYP2C19 activ: 1.1; CYP2C9 inhib: -23; CYP2C9 activ: 1.2

What do the screens show for `Cc1cc(F)ccc1NCc1ccncc1`?
CYP2C19 inhib: 82*; E-sel TNF inh: 1; CYP2C19 activ: 0.2; CYP2C9 inhib: 62*; CYP2C9 activ: 0.4

How did CCOC(=O)C1CCN(S(=O)(=O)C(F)(F)c2nc3ccccc3s2)CC1 do in these assays?
CYP2C19 inhib: 95*; F-actin modifier: -32; CYP2C19 activ: 0; CYP2C9 inhib: 65*; CYP2C9 activ: 0.4

Results for COc1ccc(NS(=O)(=O)c2cc(NC(=O)C3CCCO3)ccc2N2CCCCC2)cc1 (configuration not stated) ?
E-sel TNF inh: -14

Results for O=C(COc1ccc(Cl)cc1Cl)NCCCCc1ccccc1 ?
CYP2C19 inhib: 46; E-sel TNF inh: -62; F-actin modifier: 9; CYP2C19 activ: 0.5; CYP2C9 inhib: 19; CYP2C9 activ: 0.8

Results for COc1ccc(NC(=O)c2cncc(Br)c2)cc1S(N)(=O)=O ?
E-sel TNF inh: 9

Results for CCOC(=O)c1ccc2c(c1)N(CC(=O)N1CCCC1)C(=O)C(C)(C)O2 ?
CYP2C19 inhib: 5; E-sel TNF inh: -14; F-actin modifier: 3; CYP2C19 activ: 0.9; CYP2C9 inhib: 34; CYP2C9 activ: 0.7

How did CN(CCCNC(=O)C1CCN(S(=O)(=O)N2CCC3(CC2)OCCO3)CC1)Cc1ccccc1 do in these assays?
CYP2C19 inhib: 8; E-sel TNF inh: 12; F-actin modifier: 1; CYP2C19 activ: 0.9; CYP2C9 inhib: 8; CYP2C9 activ: 0.9

How did CC(C)=N/N=C(\c1cccc([N+](=O)[O-])c1)C12CN3CN(CN(C3)C1)C2 do in these assays?
E-sel TNF inh: -3

What do the screens show for `CCOC(=O)c1c(NC(=O)CC)sc(C(C)=O)c1C`?
CYP2C19 inhib: 69*; F-actin modifier: 13; CYP2C19 activ: 0.3; CYP2C9 inhib: 77*; CYP2C9 activ: 0.2

Results for CCCC1(CCC)C(=O)NC(=NCCc2ccc(OC)c(OC)c2)NC1=O ?
E-sel TNF inh: 10

How did Cn1nnnc1SCc1nnc(-c2ccccc2Br)o1 do in these assays?
CYP2C19 inhib: 65*; E-sel TNF inh: -3; F-actin modifier: -6; CYP2C19 activ: 0.3; CYP2C9 inhib: -6; CYP2C9 activ: 1.1

Results for Cc1ccc(C)c(N2CCN(C(=O)C3CCCN(S(=O)(=O)c4c(C)noc4C)C3)CC2)c1 (configuration not stated) ?
CYP2C19 inhib: 74*; E-sel TNF inh: -41; CYP2C19 activ: 0.3; CYP2C9 inhib: 93*; CYP2C9 activ: 0.1

How did Cc1ccccc1NC(=O)CCN1C(=O)CSC1=O do in these assays?
E-sel TNF inh: 4; F-actin modifier: -9

What do the screens show for `Cc1ccc2c(c1)C(c1ccc(F)cc1)N(C(=O)c1cc3ccccc3oc1=O)CC(=O)N2` (configuration not stated)?
E-sel TNF inh: 95*

Results for O=C(C1CCCN(S(=O)(=O)c2cnc[nH]2)C1)N1CCN(Cc2ccccc2)CC1 (configuration not stated) ?
CYP2C19 inhib: 1; E-sel TNF inh: 0; F-actin modifier: 14; CYP2C19 activ: 1; CYP2C9 inhib: 4; CYP2C9 activ: 1

How did O=C(Nc1nc(-c2ccccc2)cs1)NC1CCCCC1 do in these assays?
CYP2C19 inhib: -5; E-sel TNF inh: -42; F-actin modifier: -3; CYP2C19 activ: 1.1; CYP2C9 inhib: -14; CYP2C9 activ: 1.1

High-throughput results deposited in PubChem by several laboratories.
